60 molecules from PubChem BioAssay AID1851 (National Center for Advancing Translational Sciences (NCATS), 2009) can be followed below.

The whole screen tested about 16,000 compounds, of which about 5,800 (36%) were called active. Another 23% or so got no clear call; they are omitted. The list shows a part of the results. Values without a mark were called inactive. Calls come from the whole dose curve; as a rule, active = well fitted curve in the direction sought with a large enough effect; inconclusive = small, poorly fitted or top-dose-only effect, or effect the other way; inactive = no such curve, though single readings can be large or run the other way.
% is set by controls: 0 for no effect and ±100 for the full control effect.

Chain of Cytochrome P450 2C19 (Homo sapiens) (P33261 whole entry, looked up): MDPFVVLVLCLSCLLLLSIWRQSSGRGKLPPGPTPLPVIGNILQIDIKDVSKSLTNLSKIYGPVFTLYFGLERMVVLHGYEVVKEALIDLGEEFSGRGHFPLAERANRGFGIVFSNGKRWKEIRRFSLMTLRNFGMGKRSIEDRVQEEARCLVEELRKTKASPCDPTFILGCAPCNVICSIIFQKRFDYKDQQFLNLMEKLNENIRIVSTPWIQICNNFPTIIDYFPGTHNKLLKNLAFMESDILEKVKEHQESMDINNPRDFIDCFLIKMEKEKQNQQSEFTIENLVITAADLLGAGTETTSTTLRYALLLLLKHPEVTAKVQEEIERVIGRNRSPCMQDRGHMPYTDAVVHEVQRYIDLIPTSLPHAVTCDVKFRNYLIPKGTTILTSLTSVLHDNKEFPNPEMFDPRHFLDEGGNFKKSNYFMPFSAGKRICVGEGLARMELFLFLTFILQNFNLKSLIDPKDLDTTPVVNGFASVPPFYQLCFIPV

This assay concerns the target Cytochrome P450 2C19 (Homo sapiens) (UniProt P33261). Nature of the assay: Cytochrome panel assay with activity outcomes. Particulars: recombinant CYP, pro-luciferin dealkylation, luminescence, p450-cyp2c19; series mostly up to 57.1 µM; activity, negative = inhibition: at the top concentration.
As to `N#CC(c1ccc(Cl)cc1)c1nc2ccccc2nc1C(F)(F)F` (stereo not given), the AC50 (in general, the concentration giving half of the maximal activity seen) is 0.562 µM (active). On to `Nc1[nH]c(=O)nc2c1ncn2[C@H]1O[C@@H](CO)[C@@H](O)[C@@H]1O`, for which the activity, negative = inhibition is 25.3% [at 11.4 µM]. On the same count and under the same terms, then `COc1cc(N)c(Cl)cc1C(=O)NC1CCN(Cc2ccccc2)CC1`, with 2.99% [at 25.6 µM]. Regarding `Clc1ccc(/C=N/Nc2nnc(-c3ncc[nH]3)c3ccccc23)cc1`, the AC50 is 11.2 µM (active). The same measure, in the same setting: then `CCN(CC)c1ccc2cc(C(C)=O)c(=O)oc2c1`, with 1.58 µM (active). In the case of `COc1ccc(NC(=S)Nc2ncccc2C)c(OC)c1`, the AC50 is 3.55 µM (active). For the molecule `C=CCn1c(SCc2ccccc2)nc2scc(-c3ccc(C)o3)c2c1=O`, the “activity, negative = inhibition” value was -28.8%.

Turning to `N#Cc1cc(-c2ccc(Cl)cc2)cnc1Sc1ccccc1`, the AC50 is 4.47 µM (active). As for `Cc1cc(OC(=O)c2ccccc2Cl)cc(=O)n1C`, the “activity, negative = inhibition” value was -13.3%.

For `C[N+](C)(C)c1ccc([C@H](N)C(=O)O)cc1`, the “activity, negative = inhibition” value is -19.4% [at 11.4 µM]. As to `CCCC(=O)Nc1cc(-c2cn3cccnc3n2)ccc1OC`, the “activity, negative = inhibition” value is -18.8%. Turning to `C[C@@]12CC(=O)[C@@H]3[C@@H](CCC4=CC(=O)CC[C@]43C)[C@@H]1CC=C2CC(=O)O`, the activity, negative = inhibition is 30.4% [at 11.4 µM]. As for `CC(C)c1ccc(/C(C(=O)O)=C(\O)C(=O)O)cc1`, the activity, negative = inhibition is -8.84% [at 11.4 µM].

As to `Cc1cc(C(=O)N[C@@H](c2ccccc2)[C@]2(C)C[C@H]2[C@@H](C)C(=O)Nc2ccc3ccccc3c2)n(C)n1`, the AC50 was 10 µM (active). With `O=C(O)CN1CCN(Cc2ccccc2)C1=O`, the AC50 was 6.31 µM (active). Still for that read-out and setting: the figure for `COc1ccc(COc2ccsc2C(=O)Nc2ccc(Cl)c(Cl)c2)cc1` is 7.94 µM (active); for `CCOC(=O)C1CCCN(C(=O)CCCOc2cc(=O)n(C)c3ccccc23)C1` (stereo not given) it is 6.31 µM (active).

For the molecule `Cc1ccc(C(=O)COC(=O)CNC(=O)C(c2ccccc2)c2ccccc2)cc1[N+](=O)[O-]`, the half-maximal activity concentration (AC50) was 5.01 µM (active).

For `c1ccc([C@H](CCN2CCCC2)c2ccccn2)cc1`, the “activity, negative = inhibition” value is -19.9% [at 11.4 µM]. On the same count and under the same terms, then `COc1ccc(C(=O)N2CCC3(CCN(C)CC3)CC2)cc1`, with -7.06%; and `CO[C@H]1COC(=O)[C@@H](CCSC)NC(=O)C/C=C\[C@@H](C)[C@H](OC)COC(=O)[C@@H](OCc2ccccc2)/C=C\[C@@H]1C`, with -26% [at 11.4 µM]. For `CC(C)(C)NS(=O)(=O)c1ccc(NC(=O)C(Sc2ccccc2)c2ccccc2)cc1` (stereo not given), the AC50 was 3.55 µM (active). On the same count and under the same terms, then `COC(=O)c1sc2ccccc2c1-n1cccc1C(=O)C(=O)Nc1ccc(Cl)cc1`, with 5.01 µM (active). Regarding `O=C(Nc1ccccc1-c1nc2ccccc2[nH]1)c1ccc(S(=O)(=O)N2CCCCC2)cc1`, the AC50 was 2.51 µM (active). With `Cc1ccc(S(=O)(=O)/N=C2/NC(=O)/C(=C/c3cccnc3)S2)cc1`, the AC50 was 2.24 µM (active). Same read-out and setting: then `COc1ccc(NC(=O)N2CCC3(CC2)CCN(S(C)(=O)=O)CC3)cc1`, with 3.16 µM (active).

Turning to `Nc1ncnc2nc(N3CCN(CCO)CC3)[nH]c12`, the activity, negative = inhibition is -15.5% [at 11.4 µM]. For `COc1ccccc1NC(=O)Nc1nnc(-c2ccco2)s1`, the AC50 was 1.78 µM (active).

As to `CC(C)(Oc1ccc(CCNC(=O)c2ccc(Cl)cc2)cc1)C(=O)O`, the activity, negative = inhibition is -13.4% [at 25.6 µM]. On to `CC12CCC(C(=O)Nc3cccc4ccccc34)(C1Br)C2(C)C` (stereo not given), for which the half-maximal activity concentration (AC50) was 8.91 µM (active).

As for `c1ccc(-c2nc(-c3cccs3)[nH]c2-c2ccccc2)cc1`, the AC50 is 6.31 µM (active).

`CCCC[C@@H]1C[C@H]1C(NC(=O)c1ccccc1)c1ccccc1C(F)(F)F` (stereo not given in full): the AC50 was 0.501 µM (active).

`C[C@H](NCCC(c1ccccc1)c1ccccc1)c1ccccc1`: the AC50 is 5.01 µM (active).

For `CCOc1ccc(C(Nc2ccc(C)cc2)P2(=O)OCC(C)(C)CO2)cc1` (stereo not given), the AC50 is 25.1 µM (active). As for `Cc1ccccc1-c1nc(-n2ccnc2)c2ccccc2n1`, the AC50 is 5.01 µM (active). Same read-out and setting: then `COc1ccc(C(=O)Nc2cc(OC)cc(OC)c2)cc1`, with 2.51 µM (active); and `Cc1nc(SCC(=O)c2ccc(Cl)s2)c2oc3ccccc3c2n1`, with 0.178 µM (active).

For `COc1ccc(/C=C(\C#N)C(N)=O)c(OC)c1`, the activity, negative = inhibition was 6.18% [at 11.4 µM]. On the same count and under the same terms, then `O=C(Nc1c(C(=O)N2CCCCC2)cnn1-c1ccccc1)c1ccco1`, with -22.6%. For `CCOCCCN1C(=O)CN(C2CCCCC2)C(=O)C1c1ccc(OCC)c(OC)c1` (stereo not given), the “activity, negative = inhibition” value was -25.7%. On the same count and under the same terms, then `CCCCCCCC/C=C\CCCCCCCC(=O)NCc1ccc(O)c(OC)c1`, with -15.4%. Consider `COC(=O)N1CCC[C@@]2(CCN(c3ncccn3)C2)C1`, for which the “activity, negative = inhibition” value was 3.42%. Same read-out and setting: the figure for `Nc1nc2n[nH]nc2c(=O)[nH]1` is 32.2% [at 25.6 µM].

For `Cc1ccccc1S(=O)(=O)Oc1ccccc1C(=O)Oc1ccccc1`, the AC50 was 1.78 µM (active).

With `S[C@@H]1CCCN(Cc2ccccc2)C1`, the concentration at half-maximal activity (AC50) is 3.16 µM (active). For the molecule `COc1ccc(-c2nc3cnc(N4CCN(C)CC4)nc3n(Cc3ccc(F)cc3)c2=O)cc1`, the “activity, negative = inhibition” value was 10.3%. Same read-out and setting: then `CC(=O)Nc1ccc(S(=O)(=O)NC2(C(F)(F)F)NC(=O)N(c3ccc(Cl)cc3)C2=O)cc1` (stereo not given), with 1.91%.

`COc1cc(/C=C(/NC(=O)c2ccccc2Cl)C(=O)O)cc(OC)c1OC`: the “activity, negative = inhibition” value was -19.5%. As for `Cc1onc(C(=O)/C=C/N(C)C)c1C(=O)Nc1nccs1`, the “activity, negative = inhibition” value was -12.2%. As to `O=c1cc(CN2CCN(c3ccc(F)cc3)CC2)c2cc3c(cc2o1)CCCC3`, the “activity, negative = inhibition” value is -27.2%. Same read-out and setting: the figure for `CCn1ncc(/C=C/C(=O)NCc2cn(C)nc2C)c1C` is -1.07%; for `N#C[C@H]1CN[C@H](N)N[C@@H]1N` it is 14.3% [at 11.4 µM]. Turning to `Cc1ccc2c(c1)NCC(C(=O)NC1CCCCC1)O2` (stereo not given), the concentration at half-maximal activity (AC50) is 3.55 µM (active). `O=C(NCc1ccc(F)cc1)C(c1ccncc1)N(C(=O)c1csnn1)C1CC1` (stereo not given): the AC50 was 3.55 µM (active). In the case of `CCCCOc1cc(C[C@@H]2CNC(=O)N2)ccc1OC`, the “activity, negative = inhibition” value is 6.71%. The same measure, in the same setting: then `CCN1/C(=C/c2ccc3cccc(C)c3[n+]2CC)Sc2ccccc21`, with -0.21%; and `c1ccc2c(NCCN3CCOCC3)nc(-c3ccoc3)nc2c1`, with -14.3%. For `O=c1cc(CSc2nnc(-c3cccnc3)n2-c2ccccc2F)nc2sccn12`, the “activity, negative = inhibition” value is 11.8%. Consider `O=C(O)CCNc1ncnc2nc[nH]c12`, for which the activity, negative = inhibition is 35.9% [at 11.4 µM]. In the case of `COc1ccc(CNc2ncncc2-c2ccc(N(C)C)cc2)c(OC)c1`, the AC50 is 1.58 µM (active).
